Bioassay records deposited in PubChem BioAssay by National Center for Advancing Translational Sciences (NCATS).
HCMV antiviral: blocks human cytomegalovirus replication. HFF cells, HCMV-luciferase reporter, 72 h; active compounds read low. activity change, negative = inhibition, % at 57.5 µM. 410,000 compounds, 4.5% hits; in the data active = activity change below about -60%; inconclusive = no clear call, values can overlap the other calls; inactive = above about -39%
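Human foreskin fibroblasts infected with luciferase-reporter HCMV at MOI 1 PFU/cell, compounds at two doses. Luciferase measured 72 h post infection; normalized to buffer-only basal and Salinomycin (10uM) controls.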
AmpC inh detg: AmpC beta-lactamase inhibition with detergent present; P00811; AmpC hydrolysis of nitrocefin, absorbance 480 nm, 0.01% Triton; Potency, µM (series often up to 114 µM), without a hit: at the highest dose activity change, negative = inhibition, most hits filed as inhibitors; 370,000 compounds, 0.041% hits;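 also: potency is read from the fitted curve at half-maximal effect; 0% = no-compound wells and -100% = no-enzyme wells; nearly all actives have a fitted effect of over 25% in size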
Target sequence (P00811 whole entry, looked up): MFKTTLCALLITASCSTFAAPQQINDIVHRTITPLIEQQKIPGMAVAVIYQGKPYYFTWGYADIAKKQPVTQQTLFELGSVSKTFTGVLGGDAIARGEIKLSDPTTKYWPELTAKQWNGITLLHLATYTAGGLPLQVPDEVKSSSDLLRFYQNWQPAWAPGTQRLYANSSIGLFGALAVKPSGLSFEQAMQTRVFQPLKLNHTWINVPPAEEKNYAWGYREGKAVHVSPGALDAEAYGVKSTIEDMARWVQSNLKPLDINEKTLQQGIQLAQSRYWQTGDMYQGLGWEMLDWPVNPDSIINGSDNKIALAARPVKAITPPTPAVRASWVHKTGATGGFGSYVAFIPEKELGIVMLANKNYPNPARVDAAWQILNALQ
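20 mM phosphate pH 7.0 + 0.01% (detergent screen) or 0.0001% Triton X-100; 5.3 nM AmpC reagent; cpd preinc 15 min RT; nitrocefin (800 uM stock) to start; A480 q20 s × 4 min; Activity was normalised to no-enzyme and no-compound control wells.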
FMDV inh: foot and mouth disease virus antiviral activity. AID 1159524. FMDV antiviral cell-based qHTS. 410,000 compounds, 1.2% hits. Potency, µM (top dose mostly 57.9 µM), for the others: at the top dose activity change, negative = inhibition, hits mostly inhibitors; calls by dose curve; tested in HEK293T cells; also: read-out not given here; potency is read from the fitted curve at half-maximal effect; nearly all actives have a fitted effect of over 45% in size
AmpC no deterg: AmpC beta-lactamase inhibition without detergent. 330,000 compounds, 0.52% hits. P00811. AmpC nitrocefin hydrolysis, absorbance 480 nm, 0.0001% Triton. Potency, µM (doses to about 57.1 µM), for the others: at the top dose activity change, negative = inhibition, actives largely listed as inhibitors;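 also: potency is read from the fitted curve at half-maximal effect; plate controls were no compound for no effect and no enzyme for full effect; nearly all actives have a fitted effect of over 20% in size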
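AmpC (5.3 nM in the dispensed reagent) in 20 mM phosphate pH 7.0 with 0.01% (detergent screen) or 0.0001% Triton X-100 was preincubated with compounds for 15 min at room temperature. Nitrocefin was then added from an 800 uM solution, and hydrolysis was followed at 480 nm.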
HCV inh: inhibitors of hepatitis C virus infection; Potency, µM (doses to about 41.8 µM), inactives show at the highest dose activity change, negative = inhibition, most hits filed as inhibitors; Huh7.5.1 HCVcc-Cre infection, luciferase reporter, 44 h; 340,000 compounds, 3.4% hits; also: potency is read from the fitted curve at half-maximal effect
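Cells (1,000/well) were plated 4 h before compound, then infected with HCVcc-Cre virus (~0.5 moi). After 44 h further culture, infection was read as luciferase luminescence following a 15 min substrate incubation at room temperature.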
Active calls of the source: *; ? = inconclusive; · = not tested or not shown; ! = not confirmed by another sample. A selection: hits, their analogues and other compounds. The true share with any hit is near 7.3%. Unless noted, calls follow the shape of the dose curve; as a rule, active = well fitted curve in the direction sought with a large enough effect; inconclusive = small, poorly fitted or top-dose-only effect, or another doubt; inactive = no such curve, though single readings can be large; an effect the other way counts as inactive or inconclusive. Unless noted, % is scaled to controls: 0 for no effect and ±100 for the full control effect.

SMILES | HCMV antiviral | AmpC inh detg | FMDV inh | AmpC no deterg | HCV inh
Cc1ccnc(NC(=O)c2cc3ccccc3o2)c1 | -5 | 0% | 28µM* | -19% | -26%
Fc1ccc(-c2nccc3[nH]nc(-c4ccccc4)c23)cc1 | -31 | · | · | · | ·
COc1ccc(N(CC(=O)NCCc2ccc(C)cc2)S(=O)(=O)c2c(C)nn(C)c2C)cc1 | -16 | 4% | -15% | · | ·
CC[C@]12c3[nH]c4cc(-c5ccco5)ccc4c3CCN1C(=O)[C@@H](CC(=O)NCCc1ccccn1)C[C@@H]2C(=O)N1CCN(C(=O)c2ccco2)CC1 | -3 | · | -26% | 242% | -9%
CCc1ccc(-n2nc(C)c3c2NC(=O)CSC3c2ccccc2C)cc1 (stereo not drawn) | -80* | -7% | ? | · | ·
CC(=O)c1ccc(NC(=O)CN(C)S(=O)(=O)c2cc3c(cc2C)NC(=O)CO3)cc1 | -3 | 1% | -13% | · | ·
COc1ccccc1N1CCN(CCCCN2C(=O)c3ccccc3C2=O)CC1 | -102* | · | -15% | · | ?
C=CCN1C[C@H](COC(=O)CSc2ccccc2)Oc2cccc(F)c2S1(=O)=O | 1 | · | · | · | ·
Cc1cc(Cl)c(OCCCNCc2ccccc2)c(Br)c1 | 20 | 2% | -15% | -6% | 25µM*
O[C@@H]1CN(Cc2ccccc2Cl)CC[C@H]1N1CCOCC1 | -12 | -7% | -18% | -3% | 16%
COc1ccc(-[n+]2c(-c3ccccc3)cc(-c3ccccc3)cc2-c2ccccc2)cc1 | -97* | -6% | 3.2µM* | 15% | ?
CCOC(=O)c1c(C)[nH]c(C(=O)OCC(=O)NC(C)(C)C)c1C | -80* | 1% | -26% | -13% | 14µM*
O=C(Nc1ccc(N2CCOCC2)c(Cl)c1)c1ccc([N+](=O)[O-])o1 | -102* | -1% | 0% | -9% | 11µM*
CC(=O)c1c(C)[nH]c(C(=O)OCc2ccc([N+](=O)[O-])cc2)c1C | -15 | -3% | 8% | -7% | 5.6µM*
COc1ccc(N=C2C(=O)Nc3ccccc32)cc1 | -13 | ? | 31% | -14% | 10%
CCCCn1c(-c2ccc(C(C)(C)C)cc2)nc2cc3[nH]c(=O)c(C(C)C)nc3cc21 | 12 | -5% | 35µM* | -6% | -13%
O=c1c2[nH]c3ccc(F)cc3c2ncn1CCN1CCN(Cc2ccccc2)CC1 | 16 | ? | ? | 0.32µM* | 19%
c1ccc(CNc2nc(N3CCN(Cc4ccccc4)CC3)nc3ccccc23)cc1 | -17 | -2% | ? | 0% | ?
C=CCn1c(SCC(=O)Nc2c(C)n(C)n(-c3ccccc3)c2=O)nnc1-c1cccnc1 | 34 | · | -2% | -1% | -27%
CCc1cccc(NC(=O)C(Cc2ccccc2)NS(=O)(=O)c2cccs2)c1 (stereo not drawn) | -12 | -1% | 14% | · | ·
CCc1ccc(CNCCc2ccccc2F)cc1 | -72* | -2% | 7% | -11% | -14%
CCOC(=O)Cn1c(=O)n(C2CCCCC2)c2nc(-c3ccc(Cl)cc3)nc(C(N)=O)c21 | 14 | 8% | -11% | · | ·
CC(=O)OC1C(=O)OCC23CCC4(C)OC4C2OC2CC(OC(=O)C=CC=CC(=O)OCCC1C)C3(C)C21CO1 (stereo not drawn) | -96* | · | · | · | ·
COc1ccc(-n2c(SCC(=O)O)nc3sc4c(c3c2=O)CCCC4)cc1 | -12 | -6% | -10% | -30% | 5%
CCCCCC(=O)NC(=S)Nc1ccc(N2CCCCC2)c(Cl)c1 | 24 | 0% | -7% | -15% | 19%
SMILES | HCMV antiviral | AmpC inh detg | FMDV inh | AmpC no deterg | HCV inh
CCN1CCN(C(=O)c2ccc(-c3nc4ccccc4s3)s2)CC1 | -33 | -1% | 31% | 171% | ?
CC(=O)NC1CCCc2c1cnn2-c1ccc(C(C)(C)C)cc1 (stereo not drawn) | -28 | -14% | -20% | 136% | 10µM*
COc1ccc(Cn2c(C(=O)O)c(CNCC(C)c3ccccc3)c3ccc(OC)cc32)cc1 (stereo not drawn) | -21 | 0% | 0% | · | ·
NNC(=O)c1csc(Cc2c(Cl)sc3ccc(Cl)cc23)n1 | -22 | 8% | -21% | 3% | ?
Cc1ccc(NS(=O)(=O)c2ccc3c(c2)oc(=O)n3C)cc1 | -63* | -16% | 9% | -17% | -7%
COC(=O)c1c(C)[nH]c(C(=O)OCC(=O)c2ccc(C)s2)c1C | 52 | · | 37% | -26% | 11µM*
COc1ccc(S(=O)(=O)NCC2CCCN(C(=O)c3cccnc3)C2)cc1 (stereo not drawn) | -60* | 4% | 13% | 6% | 2%
COc1ccc(C(=O)O/N=C(\N)c2ccccn2)cc1 | ? | ? | 2µM* | -24% | 4%
CC1CN(CCC(=O)NC(c2cccnc2)C(F)(F)F)Cc2cc(Cl)ccc2O1 (stereo not drawn) | · | · | -7% | · | ·
CCC1CN(CCNC(=O)c2ccc3c(c2)OCCO3)Cc2cc(OC)ccc2O1 (stereo not drawn) | · | · | 8% | · | ·
CC(=NNC(=S)N1CC2CCC(CC2)C1)c1nccs1 | -63* | · | -11% | · | ?
O=C(NCCCN1CCN(c2ccc(F)cc2)CC1)NC12CC3CC(CC(C3)C1)C2 | -79* | -9% | -28% | 115% | ?
COc1ccccc1N1CCN(C(=O)c2c(C)cc(=O)oc2C)CC1 | -23 | ? | -9% | -12% | 9%
CCOC(=O)C1(Cc2ccc(Cl)cc2)CCN(Cc2ccon2)CC1 | -66* | 2% | -22% | 99% | 1%
O=C(Nc1ccc(NC(=O)c2cc3ccccc3o2)cc1)c1ccccc1 | 3 | 12% | -13% | · | ·
CC[C@]12c3[nH]c4ccc(Cl)cc4c3CCN1C(=O)[C@@H](CC(=O)NC/C=C(\C)CCC=C(C)C)C[C@@H]2C(=O)N1CCN(C(=O)c2ccco2)CC1 | ? | · | ? | 184% | 11µM*
O=[N+]([O-])c1c(Nc2ccccc2O)ccc2nonc12 | -29 | ? | -30% | -30% | 3%
COc1ccc(C(CCNCc2ccc(N(C)C)cc2)c2ccccc2OC)cc1 (stereo not drawn) | -22 | -4% | ? | 1% | ?
CCN(CC)CCCNC(=O)c1cc(-c2ccccc2)c(N2CCCCC2)s1 | -18 | -6% | ? | 26% | 6.3µM*
O=C(Nc1cccc(-c2nc3ccccc3o2)c1)c1cccc2c(Cl)cccc12 | 26 | 0% | -8% | · | ·
O=C(NC(=S)Nc1nc(-c2ccc([N+](=O)[O-])cc2)cs1)c1ccco1 | -84* | 2% | 8% | -30% | -4%
CCCCNS(=O)(=O)c1ccc2nc(SCC(=O)Nc3ccccc3Cl)[nH]c2c1 | -82* | 0% | 3% | -7% | 13µM*
